Data: PubChem BioAssay (NCI)
Compounds without any hit were thinned out: in the full panel of roughly 83,000, 20% have a hit.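 Treatment: one concentration, 48 hours, 96-well format. Scoring: percent growth, with anything below 10 considered active.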 Active and inactive are the calls of the source.

test system: KM12 colon; test: NCI-60 one-dose screen, 48 h (100 = growth as untreated, 0 = no growth, -100 = all killed); conditions: 10 µM

SMILES | growth
O=C(/C=C/c1ccco1)c1nc2ccccc2n1Cc1ccc(Br)cc1 | 20.7% (inactive)
O=C(/C=C/c1ccco1)c1nc2ccccc2n1Cc1ccc(F)cc1 | 50.8% (inactive)
COc1cc2cc(C(=O)N3C[C@@H](CCl)c4c3cc(OC(=O)N3CCN(C)[C@@H]5CSSC[C@@H]53)c3ccccc43)[nH]c2c(OC)c1OC | 0.977% (active)
C#CC[Se]C(=O)c1ccc2n[se]nc2c1 | 95.2% (inactive)
O=C(/C=C/c1ccc(Cl)cc1Cl)c1nc2ccccc2n1Cc1ccc(F)cc1 | 53% (inactive)
O=C(/C=C/c1ccc(Cl)cc1)c1nc2ccccc2n1Cc1ccc(Br)cc1 | 67.6% (inactive)
CCOP(=O)(OCC)C(NC(C)=O)C(=O)SCCN (centres undefined) | 112% (inactive)
COc1cc2cc(C(=O)N3C[C@@H](CCl)c4c3cc(OC(=O)N3CCN(C)[C@@H]5CSSC[C@H]53)c3ccccc43)[nH]c2c(OC)c1OC | -9.39% (active)
COc1ccc2cc([C@H](C)C(=O)[Se]CCC#N)ccc2c1 | 5.84% (active)
CC12OOC(C)(OO1)C2CCC(=O)OCCNc1ccnc2cc(Cl)ccc12 (centres undefined) | 60.6% (inactive)
CC(C)N=C([Se])NC(=O)c1cccs1 | 16.7% (inactive)
Cc1ccc2[nH]c(=S)n(-c3ccc(F)cc3)c(=O)c2c1 | 103% (inactive)
CCOC(=O)C1=C(Nc2ccccc2)C(=O)OC12C(=O)Nc1ccccc12 (centres undefined) | 105% (inactive)
CC12CCC3(CCC(=O)NCCCNc4ccnc5cc(Cl)ccc45)[C@@](C)(OO[C@]3(C)O1)O2 | 9.24% (active)
CC[C@]12C=CCN3CC[C@@]4(c5ccc(OC)cc5N(C)[C@H]4[C@@](O)(C(=O)OC)[C@@H]1OC(=O)CCCC[P+](C1CCCCC1)(C1CCCCC1)C1CCCCC1)[C@@H]32 | -71.1% (active)
CC(=O)Oc1ccccc1C(=O)[Se]C(=NC(C)C)NC(C)C | -89.6% (active)
COCCOCCOCCOc1ccc(-n2cc(CCCN(CCNc3ccnc4cc(Cl)ccc34)C(=O)CCC(=O)O[C@@H]3O[C@@H]4OC5(C)CC[C@H]6[C@H](C)CC[C@@H]([C@H]3C)[C@@]46OO5)nn2)cc1 | 28.6% (inactive)
C[C@H]1[C@@H](CC(=O)N[C@@H](Cc2coc3ccccc23)B(O)O)O[C@@H]2OC3(C)CC[C@H]4[C@H](C)CC[C@@H]1[C@@]24OO3 | -20.4% (active)
COP(=O)(CC(F)(F)C(F)(F)F)OC | 94.6% (inactive)
CC12OOC(C)(OO1)C2CCC(=O)NCCNc1ccnc2cc(Cl)ccc12 (centres undefined) | 101% (inactive)

SMILES | growth
CC[C@]12C=CCN3CC[C@@]4(c5ccc(OC)cc5N(C)[C@H]4[C@@](O)(C(=O)OC)[C@@H]1OC(=O)CCC[P+](c1ccc(C)cc1)(c1ccc(C)cc1)c1ccc(C)cc1)[C@@H]32 | -76.1% (active)
CC(C)N=C([Se])NC(=O)c1ccccc1 | -8.34% (active)
CC[C@]12C=CCN3CC[C@@]4(c5ccc(OC)cc5N(C)[C@H]4[C@@](O)(C(=O)OC)[C@@H]1OC(=O)CCC[P+](C1CCCCC1)(C1CCCCC1)C1CCCCC1)[C@@H]32 | -63.4% (active)
CC1=C(COCCOC(=O)c2ccc(S(=O)(=O)F)cc2)C2=C(C)C3(CC3)[C@@](C)(O)C(=O)C2=C1 | 29.6% (inactive)
CC[C@]12C=CCN3CC[C@@]4(c5ccc(OC)cc5N(C)[C@H]4[C@@](O)(C(=O)OC)[C@@H]1OC(=O)CCCC[P+](c1ccc(OC)cc1)(c1ccc(OC)cc1)c1ccc(OC)cc1)[C@@H]32 | -68.8% (active)
CC1=C(CCC=NNC(N)=O)C2=C(C)C3(CC3)[C@@](C)(O)C(=O)C2=C1 | 1% (active)
CC[C@@]12CC(C(=O)OC)=C3Nc4cc5c(cc4[C@@]34CCN(C[C@H]3O[C@H]31)[C@@H]24)[C@@H]1[C@H](O5)[C@@H](O)[C@@]2(CC)CC(C(=O)OC)=C3Nc4cc(OC)ccc4[C@@]34CCN1[C@@H]24 | 10.2% (inactive)
CCOP(=O)(CC(F)(F)C(F)(F)F)OCC | 89.3% (inactive)
CC1=C2C(=C[C@@](C)(COP(=O)(Oc3ccccc3)Oc3ccccc3)[C@@H]2O)C(=O)[C@@](C)(O)C12CC2 | -29.3% (active)
CC(=O)Oc1ccccc1C(=O)NC([Se])=NC1CCCCC1 | 5.47% (active)
C[C@H]1[C@H](OC(=O)CCC(=O)N(CCCc2cn(-c3ccc(CN4CCOCC4)cc3)nn2)CCNc2ccnc3cc(Cl)ccc23)O[C@@H]2OC3(C)CC[C@H]4[C@H](C)CC[C@@H]1[C@@]24OO3 | 24.7% (inactive)
O=C(/C=C/c1ccc(Cl)cc1)c1nc2ccccc2n1Cc1ccc(F)cc1 | 24.9% (inactive)
CC1=C(CCC=O)C2=C(C)C3(CC3)[C@@](C)(O)C(=O)C2=C1 | -72.9% (active)
O=C(NC([Se])=NC1CCCCC1)c1ccc2c(c1)OCO2 | 32.4% (inactive)
C[C@H]1[C@H](OC(=O)CCC(=O)N(CCCc2cn(-c3ccc(C#N)cc3)nn2)CCNc2ccnc3cc(Cl)ccc23)O[C@@H]2OC3(C)CC[C@H]4[C@H](C)CC[C@@H]1[C@@]24OO3 | 31.4% (inactive)
C[C@H]1[C@@H](Oc2ccc(-c3cn(-c4ccnc5cc(Cl)ccc45)nn3)cc2)O[C@@H]2OC3(C)CC[C@H]4[C@H](C)CC[C@@H]1[C@@]24OO3 | 25.6% (inactive)
COc1ccc(/C=C/C(=O)c2nc3ccccc3n2Cc2ccc(Br)cc2)cc1 | 61.5% (inactive)
COC(=O)CCn1c(-c2ccc(-n3cc(-c4ccc(O[C@H]5O[C@@H]6OC7(C)CC[C@H]8[C@H](C)CC[C@@H]([C@H]5C)[C@@]68OO7)cc4)nn3)cc2)nc2ccccc21 | 18% (inactive)
C[C@H]1[C@H](OC(=O)CCC(=O)N(CCCc2cn(-c3ccc([N+](=O)[O-])cc3)nn2)CCNc2ccnc3cc(Cl)ccc23)O[C@@H]2OC3(C)CC[C@H]4[C@H](C)CC[C@@H]1[C@@]24OO3 | 33.6% (inactive)
